Here are results for 17 compounds from PubChem BioAssay (EPA / NIEHS).

One test relates to IYD (gene 389434). The test is described as follows: CCTE_GLTED_hIYD: CCTE's human Iodotyrosine Deiodinase (xIYD) Inhibition Assay, Great Lakes Toxicology and Ecology Division (GLTED) Lab (AID 2284317; active = hit-call score of the fitted dose curve at least 0.9, where 1 is the maximum;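 note: cell-free human IYD enzyme made in baculovirus insect cells; iodide freed from monoiodotyrosine measured by cerium arsenite color change at 420 nm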). The method in brief:
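In the IYD assay, iodide released from MIT by insect-cell-expressed human enzyme was quantified after 3 h via Sandell-Kolthoff rate at 420 nm, with plate-wise normalization to MNT and solvent controls.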

The next test concerns TTR (gene 7276). The test is described as follows: CCTE_GLTED_hTTR_0.5uM: CCTE's human Transthyretin (hTTR) Inhibition Assay, with 0.5uM TTR, Great Lakes Toxicology and Ecology Division (GLTED) Lab (AID 2284320). The gist of the method: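 Probe (ANSA) displacement from 0.5 uM human transthyretin was followed by fluorescence (ex 380, em 475) after a 2 h incubation with chemical. Activity was scored as signal loss and fitted positively relative to DMSO.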

The nature of test [1]: IUF_NPC2-5_viability_120hr: Viability Assessment at 120 hours in the Leibniz Research Institute for Environmental Medicine (IUF) Neural Progenitor Cell Migration and Differentiation Assay (NPC2-5) (AID 2284312). The method in brief:
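Human fetal (GW 16-19) neural progenitor spheres of 0.3 mm were plated on poly-D-lysine/laminin in N2 differentiation medium and exposed from day 0 for 120 h, with half-medium refresh at day 3. Viability was read as alamar blue resazurin-to-resorufin fluorescence against DMSO.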

Test [2] in a line: CCTE_Deisenroth_5AR_NBTE_donor: CCTE's 5alpha-reductase NanoBRET Target Engagement Assay […], Deisenroth Lab (AID 2284319). The following applies: actives raise or lower the signal. The gist of the method: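 HEK293T cells transiently expressing SRD5A2-NanoLuc, exposed 5 h to chemicals (8 points, 10 nM - 29.9 uM), with testosterone tracer for the final 2 h. Donor luminescence at 460 nm read after Nano-Glo substrate plus extracellular NanoLuc inhibitor; bidirectional fit versus DMSO.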
In general terms: In BRET a luciferase serves as donor, and the signal depends on an acceptor being close.

A short description of test [3]: CCTE_Deisenroth_5AR_NBTE_acceptor: CCTE's 5alpha-reductase NanoBRET Target Engagement Assay - Autofluorescence Screen, Deisenroth Lab (AID 2284321).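 Note: compound fluorescence in the acceptor channel under 460 nm excitation flags autofluorescence artifacts.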 The following applies: actives raise or lower the signal. The gist of the method:
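Acceptor-channel fluorescence flags artifacts, with excitation fixed at 460 nm. Nominal 100 uM chemical samples were read in triplicate runs, and signal changes were fitted in both directions relative to DMSO.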

The subject of the next test is SRD5A2 (gene 6716). The test is described as follows: CCTE_Deisenroth_5AR_NBTE_ratio: CCTE's 5alpha-reductase NanoBRET Target Engagement Assay - Ratio, Deisenroth Lab (AID 2284322). The following applies: actives raise or lower the signal. The method in brief:
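HEK293T cells transiently expressing an SRD5A2-NanoLuc fusion (20 h post-transfection) were exposed to test chemical (10 nM - 29.9 uM, 8 points) for 3 h, then testosterone tracer for a further 2 h. Acceptor/donor BRET ratio was fitted bidirectionally against DMSO baseline.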

The nature of test [4]: CCTE_Mundy_HCI_iCellGluta_NOG_NeuriteLength: CCTE's Neurite Outgrowth Assay in iCellGluta cells for Neurite Length, Mundy Lab (AID 2284318; active = hit-call score of the fitted dose curve at least 0.9, where 1 is the maximum). The protocol:
CCTE_Mundy_HCI_iCellGluta_NOG is a multiplexed, cell-based-readout assay that uses iCell GlutaNeurons from FUJIFILM Cellular Dynamics, Inc. (FCDI), human glutamatergic enriched neurons derived from induced pluripotent stem (iPS) cells, with measurements taken at 50.33 hours after chemical dosing in a microplate: 96-well plate.CCTE_Mundy_HCI_iCellGluta_NOG_NeuriteLength is one of four components of the CCTE_Mundy_HCI_iCellGluta_NOG assay. It measures neurite outgrowth related to neurite length using High Content Imaging of fluorescently labelled markers.Data from the assay component CCTE_Mundy_HCI_iCellGluta_NOG_NeuriteLength was analyzed at the endpoint CCTE_Mundy_HCI_iCellGluta_NOG_NeuriteLength in the positive analysis fitting direction relative to DMSO as the negative control and baseline of activity. Using a type of morphology reporter, loss-of-signal activity can be used to understand developmental effects.
Exposure starts 2 hours post-plating by adding 10 ul of the working solution to 90 ul of media in the wells for a 1/10 dilution. Forty-eight hours after chemical treatment cells are fixed by direct addition of 100 ul of warm (37C) Dulbecco's phosphate buffered saline (DPBS) fixative solution containing 8% paraformaldehyde, 8% sucrose, and 0.1% of 3 mg/ml Hoechst 33342 into each well. Primary antibodies are prepared by dilution in Immunocytochemical Staining Buffer (ISB), 10X Dulbecco's PBS, 0.1% Saponin, 5% Bovine Serum Albumin, 0.5% NaN3 (Sodium Azide) and betaIII-tubulin (rabbit anti-betaIII-tubulin, 1:800) followed by Alexa Fluor-488 secondary (1:500) to label neuronal cell bodies and neurites. A Cellomics ArrayScan VTi HCS Reader is used for automated image acquisition and analysis of neurite outgrowth.

As a reminder, the AC50 is the midpoint of the concentration-response curve, whichever way the signal moves.

Molecules are shown by their SMILES. Records with an inconclusive call do not appear. Activity calls are given as the source filed them. Rule for the calls, unless noted: active = hit-call score of the fitted dose curve at least 0.9, where 1 is the maximum; inactive = score below 0.9.

As for `O=c1ssc(Cl)c1Cl`, the compound was called inactive in the test with IYD (gene 389434).

Take `C=CC(=O)OCC(F)(F)C(F)F`: the AC50 in the test with TTR (gene 7276) was 56.8 µM (active).

Consider `CCCCc1ccc(O)cc1`, for which the compound was classed as inactive in the test with IYD (gene 389434).

For the compound `CCCCC(CC)COP(=O)(Oc1ccccc1)Oc1ccccc1` (centres undefined), the compound was classed as inactive in test [1].

Take `COC(=O)C(F)(F)C(F)(F)OC(F)(C(F)(F)F)C(F)(F)OC(F)=C(F)F` (centres undefined): in the test with TTR (gene 7276), the AC50 was 0.977 µM (active).

With `O=C(O)C1C(C(=O)O)C2(Cl)C(Cl)=C(Cl)C1(Cl)C2(Cl)Cl` (centres undefined), the call (in test [2]; in test [3]; with SRD5A2 (gene 6716)) was inactive.

On to `OCC(F)(F)OC(F)(F)C(F)(F)OC(F)(F)C(F)(F)OC(F)(F)F`, for which the AC50 in the test on TTR (gene 7276) is 51.7 µM (active).

With `O=S1(=O)OCC2C(CO1)C1(Cl)C(Cl)=C(Cl)C2(Cl)C1(Cl)Cl` (centres undefined), in test [1], the compound was called inactive.

As for `c1ccc2c(c1)Nc1ccccc1S2`, the result in test [2] and in test [3] was inactive. Further, the AC50 in the test on SRD5A2 (gene 6716) was 23.7 µM (active).

Regarding `CCCN(CCC)c1c([N+](=O)[O-])cc(C(C)C)cc1[N+](=O)[O-]`, the compound was called inactive (in test [2]; in test [3]; with SRD5A2 (gene 6716)).

On to `O=S(=O)(F)C(F)(F)C(F)(F)C(F)(F)C(F)(F)C(F)(F)C(F)(F)C(F)(F)C(F)(F)F`, for which the AC50 in the test with TTR (gene 7276) was 55 µM (active).

`CCOP(=S)(OCC)SCSCC`: the outcome (in test [1]; in test [4]; in test [2]; in test [3]; in the test with SRD5A2 (gene 6716)) was inactive.

Regarding `O=C(O)C(F)(F)OC(F)(F)C(F)(F)OC(F)(F)C(=O)O`, in test [4], the call was inactive. Moreover, the concentration at half-maximal activity (AC50) with TTR (gene 7276) was 0.746 µM (active).

Take `O=C(O)C(F)(F)OC(F)(F)C(F)(F)OC(F)(F)F`: in test [4], the compound was called inactive. The AC50 with TTR (gene 7276) is 3.59 µM (active).

In the case of `OCC(F)(F)OC(F)(F)C(F)(F)OC(F)(F)CO`, in the test with TTR (gene 7276), the AC50 is 40.1 µM (active).

As for `O=P(Oc1ccccc1)(Oc1ccccc1)Oc1ccccc1`, the call in test [1] was inactive.

As for `CCCCCCCc1ccc(O)cc1`, the AC50 with IYD (gene 389434) is 52.4 µM (active).
